Measured values from PubChem BioAssay AID1159580 (chemical genetic matrix, 2015).
About 2,000 (36%) of roughly 5,500 compounds were called active. Roughly 18% stayed inconclusive and do not appear here. Cut-off read from the data, not from the text of the source: active = normalized growth mostly below about 0.91 (no sharp cut-off); inconclusive = no clear call, values can overlap the other calls; inactive = mostly above about 0.92. The list shows a part of the results.

Experiment: chemical genetic growth profiling, strain panel (AID 1159580);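 note: tested at 20 µM; growth read once vehicle control cultures reached saturation at 30 °C; 1 = growth at the plate median or of vehicle wells; lower values mean less growth of the strain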
Conditions: growth OD
[1] = S. cerevisiae deletion strains, locus YAL013W, strain DEP1, stronger effect = lower value
[2] = S. cerevisiae deletion strains, locus YBR229C, strain ROT2, stronger effect = lower value
[3] = S. cerevisiae deletion strains, locus YDL101C, strain DUN1, stronger effect = lower value
[4] = S. cerevisiae deletion strains, locus YDR150W, strain NUM1, stronger effect = lower value
[5] = S. cerevisiae deletion strains, locus YEL061C, strain CIN8, stronger effect = lower value
[6] = S. cerevisiae deletion strains, locus YGR078C, strain PAC10, stronger effect = lower value
[7] = S. cerevisiae deletion strains, locus YHR030C, strain SLT2, stronger effect = lower value
[8] = S. cerevisiae deletion strains, locus YHR087W, strain rtc3, stronger effect = lower value
[9] = S. cerevisiae deletion strains, locus YJR043C, strain POL32, stronger effect = lower value
[10] = S. cerevisiae deletion strains, locus YJR075W, strain HOC1, stronger effect = lower value
[11] = S. cerevisiae deletion strains, locus YLR039C, strain RIC1, stronger effect = lower value
[12] = S. cerevisiae deletion strains, locus YLR058C, strain SHM2 (second series), stronger effect = lower value
[13] = S. cerevisiae deletion strains, locus YLR085C, strain ARP6, stronger effect = lower value
[14] = S. cerevisiae deletion strains, locus YLR262C, strain YPT6, stronger effect = lower value
[15] = S. cerevisiae deletion strains, locus YML094W, strain GIM5, stronger effect = lower value
[16] = S. cerevisiae deletion strains, locus YMR219W, strain ESC1, stronger effect = lower value
[17] = S. cerevisiae deletion strains, locus YMR263W, strain SAP30, stronger effect = lower value
[18] = S. cerevisiae deletion strains, locus YNL153C, strain GIM3, stronger effect = lower value
[19] = S. cerevisiae deletion strains, locus YNL298W, strain CLA4 (second series), stronger effect = lower value
[20] = S. cerevisiae deletion strains, locus YNL322C, strain KRE1, stronger effect = lower value
[21] = S. cerevisiae deletion strains, locus YNR030W, strain Alg12, stronger effect = lower value
[22] = S. cerevisiae deletion strains, locus YOL006C, strain TOP1, stronger effect = lower value
[23] = S. cerevisiae deletion strains, locus YPL055C, strain LGE1, stronger effect = lower value
[24] = S. cerevisiae deletion strains, locus YPL241C, strain CIN2, stronger effect = lower value
[25] = S. cerevisiae deletion strains, locus YPR135W, strain CTF4, stronger effect = lower value
[26] = S. cerevisiae strains, strain wild type, stronger effect = lower value

Measured: normalized growth

N/C(=N/OC(=O)C(Cl)Cl)c1cccc(Cl)c1Cl
inactive: [1] 1.02 | [2] 0.978 | [3] 0.943 | [4] 1 | [5] 0.997 | [6] 0.973 | [7] 0.94 | [8] 0.971 | [9] 0.979 | [10] 0.925 | S. cerevisiae deletion strains, locus YKL190W, strain CNB1, stronger effect = lower value 0.982 | [11] 0.936 | [12] 0.968 | [13] 1.04 | [14] 0.921 | [15] 1.03 | [16] 0.984 | [17] 0.992 | [18] 1.01 | [19] 0.965 | [20] 0.98 | [21] 1 | [22] 0.939 | [23] 1.03 | [24] 0.907 | [25] 1.22 | [26] 0.972

N/C(=N/OC(=O)c1ccccc1Cl)c1ccc2nonc2c1
inactive: S. cerevisiae deletion strains, locus YAR019C, strain CDC15, stronger effect = lower value 0.967 | S. cerevisiae deletion strains, locus YBL105C, strain PKC1, stronger effect = lower value 0.963 | S. cerevisiae deletion strains, locus YBR135W, strain CKS1, stronger effect = lower value 0.962 | S. cerevisiae deletion strains, locus YBR136W, strain MEC1, stronger effect = lower value 0.966 | S. cerevisiae deletion strains, locus YBR160W, strain CDC28, stronger effect = lower value 0.959 | S. cerevisiae deletion strains, locus YDL017W, strain CDC7, stronger effect = lower value 0.968 | S. cerevisiae deletion strains, locus YDL028C, strain MPS1, stronger effect = lower value 0.964 | [3] 0.977 | S. cerevisiae deletion strains, locus YDL108W, strain KIN28, stronger effect = lower value 0.973 | S. cerevisiae deletion strains, locus YDL132W, strain cdc53, stronger effect = lower value 0.958 | S. cerevisiae deletion strains, locus YDL214C, strain PRR2, stronger effect = lower value 0.978 | S. cerevisiae deletion strains, locus YDR052C, strain DBF4, stronger effect = lower value 0.976 | S. cerevisiae deletion strains, locus YDR054C, strain cdc34, stronger effect = lower value 0.95 | S. cerevisiae deletion strains, locus YDR226W, strain ADK1, stronger effect = lower value 0.975 | S. cerevisiae deletion strains, locus YDR477W, strain SNF1, stronger effect = lower value 0.989 | S. cerevisiae deletion strains, locus YER123W, strain YCK3, stronger effect = lower value 0.977 | S. cerevisiae deletion strains, locus YER133W, strain GLC7, stronger effect = lower value 0.961 | S. cerevisiae deletion strains, locus YFL009W, strain cdc4, stronger effect = lower value 0.965 | S. cerevisiae deletion strains, locus YFL029C, strain CAK1, stronger effect = lower value 0.963 | S. cerevisiae deletion strains, locus YFR003C, strain YPI1, stronger effect = lower value 0.972 | S. cerevisiae deletion strains, locus YFR019W, strain FAB1, stronger effect = lower value 0.956 | S. cerevisiae deletion strains, locus YFR028C, strain CDC14, stronger effect = lower value 0.977 | S. cerevisiae deletion strains, locus YGR040W, strain KSS1, stronger effect = lower value 0.976 | S. cerevisiae deletion strains, locus YGR052W, strain FMP48, stronger effect = lower value 1.05 | S. cerevisiae deletion strains, locus YGR092W, strain DBF2, stronger effect = lower value 0.847 | S. cerevisiae deletion strains, locus YHR079C, strain IRE1, stronger effect = lower value 0.963 | S. cerevisiae deletion strains, locus YHR082C, strain KSP1, stronger effect = lower value 1.01 | S. cerevisiae deletion strains, locus YHR205W, strain SCH9, stronger effect = lower value 0.971 | S. cerevisiae deletion strains, locus YIL147C, strain SLN1, stronger effect = lower value 0.96 | S. cerevisiae deletion strains, locus YJL095W, strain BCK1, stronger effect = lower value 0.904 | S. cerevisiae deletion strains, locus YJL128C, strain PBS2, stronger effect = lower value 0.985 | S. cerevisiae deletion strains, locus YJL157C, strain FAR1, stronger effect = lower value 0.977 | S. cerevisiae deletion strains, locus YJR016C, strain ILV3, stronger effect = lower value 0.966 | S. cerevisiae deletion strains, locus YJR066W, strain TOR1 (second series), stronger effect = lower value 0.915 | S. cerevisiae deletion strains, locus YJR066W, strain TOR1, stronger effect = lower value 0.947 | S. cerevisiae deletion strains, locus YKL048C, strain ELM1, stronger effect = lower value 0.985 | S. cerevisiae deletion strains, locus YKL067W, strain YNK1, stronger effect = lower value 0.986 | S. cerevisiae deletion strains, locus YKL101W, strain HSL1, stronger effect = lower value 0.991 | S. cerevisiae deletion strains, locus YKL193C, strain SDS22, stronger effect = lower value 0.965 | S. cerevisiae deletion strains, locus YKL203C, strain TOR2, stronger effect = lower value 1.01 | S. cerevisiae deletion strains, locus YLR113W, strain HOG1, stronger effect = lower value 0.96 | S. cerevisiae deletion strains, locus YLR133W, strain CKI1, stronger effect = lower value 0.994 | S. cerevisiae deletion strains, locus YLR403W, strain SFP1, stronger effect = lower value 0.96 | S. cerevisiae deletion strains, locus YML070W, strain DAK1, stronger effect = lower value 0.99 | S. cerevisiae deletion strains, locus YMR001C, strain CDC5, stronger effect = lower value 0.97 | S. cerevisiae deletion strains, locus YMR205C, strain PFK2 (second series), stronger effect = lower value 0.984 | S. cerevisiae deletion strains, locus YMR277W, strain FCP1, stronger effect = lower value 0.963 | S. cerevisiae deletion strains, locus YNL006W, strain LST8, stronger effect = lower value 0.974 | S. cerevisiae deletion strains, locus YNL020C, strain ARK1, stronger effect = lower value 0.98 | S. cerevisiae deletion strains, locus YNL161W, strain CBK1, stronger effect = lower value 0.973 | S. cerevisiae deletion strains, locus YNL183C, strain NPR1, stronger effect = lower value 0.955 | S. cerevisiae deletion strains, locus YNL207W, strain RIO2, stronger effect = lower value 0.964 | S. cerevisiae deletion strains, locus YNL222W, strain SSU72, stronger effect = lower value 0.968 | S. cerevisiae deletion strains, locus YNL307C, strain MCK1 (second series), stronger effect = lower value 0.982 | S. cerevisiae deletion strains, locus YOL078W, strain AVO1, stronger effect = lower value 0.972 | S. cerevisiae deletion strains, locus YOL136C, strain PFK27, stronger effect = lower value 0.983 | S. cerevisiae deletion strains, locus YOR061W, strain CKA2, stronger effect = lower value 0.985 | S. cerevisiae deletion strains, locus YOR119C, strain RIO1, stronger effect = lower value 1.07 | S. cerevisiae deletion strains, locus YOR231W, strain MKK1, stronger effect = lower value 0.96 | S. cerevisiae deletion strains, locus YOR329C, strain SCD5, stronger effect = lower value 0.97 | S. cerevisiae deletion strains, locus YPL031C, strain PHO85, stronger effect = lower value 0.966 | S. cerevisiae deletion strains, locus YPL153C, strain RAD53, stronger effect = lower value 0.959 | S. cerevisiae deletion strains, locus YPL204W, strain HRR25, stronger effect = lower value 0.95 | S. cerevisiae deletion strains, locus YPL209C, strain IPL1, stronger effect = lower value 0.968 | S. cerevisiae deletion strains, locus YPL256C, strain CLN2, stronger effect = lower value 0.963 | S. cerevisiae deletion strains, locus YPR025C, strain CCL1, stronger effect = lower value 0.962 | S. cerevisiae deletion strains, locus YPR106W, strain ISR1, stronger effect = lower value 0.981 | S. cerevisiae deletion strains, locus YPR111W, strain DBF20, stronger effect = lower value 0.974 | S. cerevisiae deletion strains, strain NNK1, stronger effect = lower value 0.98 | S. cerevisiae deletion strains, strain TSCII, stronger effect = lower value 0.962
active: [7] 0.825

NC(=S)c1ccc2nonc2c1
inactive: [1] 0.999 | [2] 1 | [3] 0.984 | S. cerevisiae deletion strains, locus YDL134C, strain PPH21, stronger effect = lower value 0.986 | [4] 0.927 | [5] 1 | [6] 1 | S. cerevisiae deletion strains, locus YGR229C, strain SMI1, stronger effect = lower value 0.994 | [7] 0.991 | [8] 0.996 | [9] 1.02 | [10] 1.01 | [11] 1.04 | [12] 1 | [13] 0.945 | [14] 1.02 | [15] 0.982 | [16] 0.992 | [17] 1.03 | S. cerevisiae deletion strains, locus YMR307W, strain GAS1, stronger effect = lower value 1.03 | [18] 1.01 | [19] 1.02 | [20] 0.996 | [21] 0.988 | [22] 0.976 | [23] 1.09 | [24] 0.963 | [25] 1.13 | [26] 0.994
